Consider seven molecules from PubChem BioAssay (EPA / NIEHS).

The source made the active and inactive calls. The calls were made as follows: active = hit-call score of the fitted dose curve at least 0.9, where 1 is the maximum; inactive = score below 0.9.

Common to all, as to details: mRNA level, 48 h; actives raise or lower the signal
Read-out in assay [1]: Cyclin Dependent Kinase Inhibitor 1A (CDKN1A), CDKN1A (gene 1026)
Put plainly: LTEA_HepaRG_CDKN1A: Life Technologies and Expression Analysis (LTEA) Assay for Cyclin Dependent Kinase Inhibitor 1A (CDKN1A) using HepaRG (AID 2283450). An outline of the steps: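 Read-out is CDKN1A mRNA by TaqMan qRT-PCR, normalized to three housekeeping genes and fitted in both directions against the DMSO baseline. Human HepaRG cells were treated 48 h with test chemicals up to 100 uM in half-log steps, 0.5% DMSO.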

Read-out in assay [2]: Cyclin D1 (CCND1), CCND1 (gene 595)
Put plainly: LTEA_HepaRG_CCND1: Life Technologies and Expression Analysis (LTEA) Assay for Cyclin D1 (CCND1) using HepaRG (AID 2283451).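 As to AC50: differentiated human HepaRG liver cells in serum-free induction medium; TaqMan qRT-PCR transcript level normalised to ACTB GAPDH and POLR2A housekeeping genes.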 The gist of the method: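 HepaRG plated 48 h, medium switched to serum-free induction medium, chemicals added in duplicate (top 100 uM, half-log steps, 0.5% DMSO) for 48 h, cells lysed, RNA measured by TaqMan qRT-PCR.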

Read-out in assay [3]: catalase (CAT), CAT (gene 847)
Nature of the assay: LTEA_HepaRG_CAT: Life Technologies and Expression Analysis (LTEA) Assay for catalase (CAT) using HepaRG (AID 2283452).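 As to AC50: TaqMan qRT-PCR signal normalized to ACTB GAPDH and POLR2A housekeeping genes.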 The gist of the method:
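Expression of CAT was quantified by TaqMan qRT-PCR with ACTB/GAPDH/POLR2A normalization after 48 h chemical exposure of HepaRG. Eight-point half-log series, top 100 uM, in 0.5% DMSO; gain or loss fitted against vehicle.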

Read-out in assay [4]: flavin-containing dimethylaniline monooxygenases 3 (FMO3), FMO3 (gene 2328)
Put plainly: LTEA_HepaRG_FMO3: Life Technologies and Expression Analysis (LTEA) Assay for flavin-containing dimethylaniline monooxygenases 3 (FMO3) using HepaRG (AID 2283453).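 As to AC50: differentiated human HepaRG liver cells in serum-free induction medium.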 An outline of the steps:
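FMO3 transcript quantified by TaqMan qRT-PCR against three housekeeping genes after 48 h chemical exposure of HepaRG cells. Eight-point half-log series, top 100 uM, 0.5% DMSO vehicle; phenobarbital 1mM induction control; up- or down-regulation fitted.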

Read-out in assay [5]: Cytochrome P450 (CYP1A1), CYP1A1 (gene 1543)
Nature of the assay: LTEA_HepaRG_CYP1A1: Life Technologies and Expression Analysis (LTEA) Assay for Cytochrome P450 (CYP1A1) using HepaRG (AID 2283454). An outline of the steps:
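HepaRG, 48 h post-plating switched to serum-free induction medium; 8-pt conc-response (top 100 uM, half-log, 0.5% DMSO), duplicates, 48 h. Lysis in RLT, TaqMan qRT-PCR for CYP1A1; gain or loss vs DMSO.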

Read-out in assay [6]: CFLAR gene, CFLAR (gene 8837)
Nature of the assay: LTEA_HepaRG_CFLAR: Life Technologies and Expression Analysis (LTEA) Assay for CFLAR gene using HepaRG (AID 2283455). An outline of the steps:
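Transcript level by qRT-PCR (normalized to ACTB, GAPDH and POLR2A) after 48 h chemical exposure of HepaRG cells, top concentration 100 uM with half-log steps, 0.5% DMSO vehicle, duplicates; fitted bidirectionally against DMSO baseline.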

Read-out in assay [7]: Forkhead box O1 (FOXO1), FOXO1 (gene 2308)
Nature of the assay: LTEA_HepaRG_FOXO1: Life Technologies and Expression Analysis (LTEA) Assay for Forkhead box O1 (FOXO1) using HepaRG (AID 2283456). The gist of the method: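 FOXO1 transcript quantified by qRT-PCR after 48 h chemical exposure (top 100 uM, half-log steps, 0.5% DMSO) of HepaRG cells, housekeeping-normalized (ACTB/GAPDH/POLR2A). Changes fitted in both directions relative to vehicle.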

Read-out in assay [8]: growth arrest and DNA damage 45 (GADD45A), GADD45A (gene 1647)
Put plainly: LTEA_HepaRG_GADD45A: Life Technologies and Expression Analysis (LTEA) Assay for growth arrest and DNA damage 45 (GADD45A) using HepaRG (AID 2283458). The gist of the method: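 Transcript induction or loss, quantified by TaqMan qRT-PCR against three housekeeping genes, is the read-out. HepaRG cells received chemicals for 48 h across eight half-log concentrations from 100 uM in 0.5% DMSO; gain and loss fitted relative to DMSO.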

Read-out in assay [9]: Forkhead box O3 (FOXO3), FOXO3 (gene 2309)
Put plainly: LTEA_HepaRG_FOXO3: Life Technologies and Expression Analysis (LTEA) Assay for Forkhead box O3 (FOXO3) using HepaRG (AID 2283459). An outline of the steps:
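FOXO3 transcript measured by qRT-PCR (normalized to ACTB, GAPDH, POLR2A) after 48 h exposure of HepaRG cells in serum-free induction medium. Duplicates, eight half-log concentrations up to 100 uM, 0.5% DMSO; gain or loss fitted against DMSO.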

Read-out in assay [10]: ABC Transporter (ABCC3), ABCC3 (gene 8714)
Nature of the assay: LTEA_HepaRG_ABCC3: Life Technologies and Expression Analysis (LTEA) Assay for ABC Transporter (ABCC3) using HepaRG (AID 2283462). The gist of the method:
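Human HepaRG, 48 h dosing, 8-pt half-log series from 100 uM, 0.5% DMSO vehicle, duplicates. ABCC3 mRNA by TaqMan qRT-PCR, housekeeping-normalized; bidirectional curve fit vs DMSO.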

Read-out in assay [11]: ABC Transporter (ABCB11), ABCB11 (gene 8647)
Put plainly: LTEA_HepaRG_ABCB11: Life Technologies and Expression Analysis (LTEA) Assay for ABC Transporter (ABCB11) using HepaRG (AID 2283463). The gist of the method: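 ABCB11 transcript levels quantified by TaqMan qRT-PCR against three housekeeping genes after 48 h chemical exposure of HepaRG cultures. Concentrations up to 100 uM in half-log steps, 0.5% DMSO vehicle; both induction and suppression scored.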

Read-out in assay [12]: ABC Transporter (ABCC2), ABCC2 (gene 1244)
Nature of the assay: LTEA_HepaRG_ABCC2: Life Technologies and Expression Analysis (LTEA) Assay for ABC Transporter (ABCC2) using HepaRG (AID 2283464). The gist of the method: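 HepaRG, 48 h post-plating; serum-free induction medium; cpd 8-pt, 100 uM top, half-log, 0.5% DMSO, duplicate, 48 h. Readout: ABCC2 mRNA by qRT-PCR, norm. ACTB/GAPDH/POLR2A. Bidirectional fit vs DMSO baseline.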

Read-out in assay [13]: Broad substrate specificity ATP-binding cassette transporter ABCG2 (Homo sapiens) (UniProt Q9UNQ0)
Nature of the assay: LTEA_HepaRG_ABCG2: Life Technologies and Expression Analysis (LTEA) Assay for ABC Transporter (ABCG2) using HepaRG (AID 2283465). The gist of the method:
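ABCG2 transcript was quantified by TaqMan qRT-PCR against three housekeeping genes in HepaRG cells. Cells were treated in duplicate for 48 h across an 8-point half-log series up to 100 uM, with 0.5% DMSO vehicle. Gain or loss versus DMSO was fit.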

Read-out in assay [14]: ATP-citrate lyase (ACLY), ACLY (gene 47)
Nature of the assay: LTEA_HepaRG_ACLY: Life Technologies and Expression Analysis (LTEA) Assay for ATP-citrate lyase (ACLY) using HepaRG (AID 2283466). The gist of the method:
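ACLY mRNA quantified by qRT-PCR on Fluidigm arrays against three housekeeping genes, after 48 h chemical treatment of HepaRG cells (top concentration 100 uM, half-log steps, 0.5% DMSO vehicle). Up- or down-regulation fitted relative to DMSO.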

Read-out in assay [15]: Peroxisomal acyl-coenzyme A oxidase 1 (ACOX1) gene, ACOX1 (gene 51)
Put plainly: LTEA_HepaRG_ACOX1: Life Technologies and Expression Analysis (LTEA) Assay for Peroxisomal acyl-coenzyme A oxidase 1 (ACOX1) gene using HepaRG (AID 2283467). The gist of the method: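 ACOX1 transcript levels were quantified by TaqMan qRT-PCR against three housekeeping genes after 48 h chemical exposure of differentiated human HepaRG cells. Exposure used eight half-log steps topping at 100 uM, 0.5% DMSO vehicle, in duplicate. Bidirectional curve fits were made relative to DMSO.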

Read-out in assay [16]: Alkaline Phosphatase, Placental (ALPP) gene, ALPP (gene 250)
Put plainly: LTEA_HepaRG_ALPP: Life Technologies and Expression Analysis (LTEA) Assay for Alkaline Phosphatase, Placental (ALPP) gene using HepaRG (AID 2283468).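 As to AC50: differentiated human HepaRG liver cells in serum-free induction medium.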 The gist of the method:
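HepaRG, 48 h plating then 48 h dosing, serum-free induction medium, 0.5% DMSO. 8 conc, half-log, max 100 uM, duplicates. Endpoint: ALPP transcript by qRT-PCR, housekeeping-normalized; gain or loss fitted vs DMSO.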

Read-out in assay [17]: Bcl-2 (BAD) gene, BAD (gene 572)
Put plainly: LTEA_HepaRG_BAD: Life Technologies and Expression Analysis (LTEA) Assay for Bcl-2 (BAD) gene using HepaRG (AID 2283469). The gist of the method: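 Read-out: qRT-PCR of BAD mRNA, normalized to three housekeeping genes. Human HepaRG cultures got 48 h chemical exposure in 0.5% DMSO, duplicate eight-point half-log series topping at 100 uM. Gain or loss of signal fitted versus DMSO vehicle.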

Read-out in assay [18]: ABC Transporter (ABCB1), ABCB1 (gene 5243)
Nature of the assay: LTEA_HepaRG_ABCB1: Life Technologies and Expression Analysis (LTEA) Assay for ABC Transporter (ABCB1) using HepaRG (AID 2283460). The gist of the method:
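ABCB1 transcript level measured by TaqMan qRT-PCR against three housekeeping genes after 48 h chemical exposure of differentiated HepaRG cells. Top concentration 100 uM, half-log steps, eight points, 0.5% DMSO vehicle; bidirectional fit relative to DMSO.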

Read-out in assay [19]: growth arrest and DNA damage 45 (GADD45B), GADD45B (gene 4616)
Nature of the assay: LTEA_HepaRG_GADD45B: Life Technologies and Expression Analysis (LTEA) Assay for growth arrest and DNA damage 45 (GADD45B) using HepaRG (AID 2283461). The gist of the method: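 HepaRG, ~100,000 cells/well, 48 h plating; serum-free induction medium; cpd 100 uM top, half-log x8, 0.5% DMSO, duplicate, 48 h; lysis in RLT, RNA isolation, qRT-PCR; norm ACTB/GAPDH/POLR2A; bidirectional fit vs DMSO.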

By AC50 is commonly meant the midpoint of the concentration-response curve, whichever way the signal moves.

Sequence of Broad substrate specificity ATP-binding cassette transporter ABCG2 (Homo sapiens) (Q9UNQ0 whole entry, looked up): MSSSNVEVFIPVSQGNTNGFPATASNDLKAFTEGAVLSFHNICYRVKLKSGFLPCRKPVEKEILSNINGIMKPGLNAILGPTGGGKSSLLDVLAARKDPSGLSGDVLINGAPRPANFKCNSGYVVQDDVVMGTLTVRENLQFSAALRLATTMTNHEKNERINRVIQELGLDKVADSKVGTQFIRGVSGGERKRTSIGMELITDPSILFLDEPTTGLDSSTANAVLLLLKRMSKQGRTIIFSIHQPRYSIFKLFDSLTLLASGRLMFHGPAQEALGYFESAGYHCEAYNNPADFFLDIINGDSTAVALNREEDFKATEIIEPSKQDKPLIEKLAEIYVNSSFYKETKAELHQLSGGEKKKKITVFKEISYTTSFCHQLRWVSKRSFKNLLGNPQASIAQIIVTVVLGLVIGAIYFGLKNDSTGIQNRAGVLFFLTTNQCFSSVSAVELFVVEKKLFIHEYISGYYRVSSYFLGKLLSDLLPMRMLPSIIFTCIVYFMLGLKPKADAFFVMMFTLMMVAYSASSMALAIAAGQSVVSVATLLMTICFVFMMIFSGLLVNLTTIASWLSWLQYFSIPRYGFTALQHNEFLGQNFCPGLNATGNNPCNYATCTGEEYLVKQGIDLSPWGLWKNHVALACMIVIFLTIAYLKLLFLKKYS

On to `O=c1n(Cl)c(=O)n(Cl)c(=O)n1Cl`, for which the molecule was classed as inactive in assay [1], in assay [2], in assay [3], in assay [4], in [6] and in assay [7]. In addition, the result in assay [8], in assay [9], in assay [10], in assay [11], in [12] and in [13] was inactive. Besides, the molecule was classed as inactive in assay [14], in assay [15], in assay [16] and in [17]. Moreover, the AC50 in assay [5] is 60.2 µM (active).

For `N#Cc1c[nH]cc1-c1cccc2c1OC(F)(F)O2`, the outcome in [1], in assay [8], in assay [10], in [12], in assay [14] and in [15] was inactive. In addition, the molecule was called inactive in assay [17]. In addition, the AC50 in assay [2] is 50 µM (active); in [3], 74.9 µM (active); in assay [4], 71.8 µM (active); in assay [5] it was 77.2 µM (active); in assay [6], 14.7 µM (active); in assay [9], 12.3 µM (active). In addition, the concentration at half-maximal activity (AC50) is 44.8 µM (active) in assay [11], 50 µM (active) in assay [13] and 10 µM (active) in assay [16].

As for `CCNC(=O)NC(=O)C(C#N)=NOC`, the outcome in assay [1], in assay [2], in [4], in assay [6], in assay [9] and in [18] was inactive. Besides, the molecule was called inactive in assay [19], in assay [11], in assay [12], in assay [13], in [15] and in [16]. For the same molecule, the molecule was called inactive in [17]. Besides, the results for the AC50 in assay [5], in assay [8] and in assay [10] were 50 µM (active), 0.361 µM (active) and 0.791 µM (active), respectively.

Take `Cc1cnc(C2=NC(C)(C(C)C)C(=O)N2)c(C(=O)O)c1` (stereo not given): the call in assay [2], in [3], in [4], in assay [6], in [7] and in [8] was inactive. The molecule was called inactive in assay [9], in assay [18], in assay [19], in [10], in assay [11] and in [12]. Besides, the molecule was called inactive in [13], in [15], in assay [16] and in [17]. Further, in assay [5], the concentration at half-maximal activity (AC50) is 71.2 µM (active).

`CCCC(=NOCC)C1=C(O)CC(CC(C)SCC)CC1=O` (stereo not given): the molecule was called inactive in assay [1], in assay [2], in assay [4], in [6], in [7] and in assay [8]. Also, the call in assay [9], in assay [18], in assay [10], in assay [11], in assay [12] and in assay [13] was inactive. The call in assay [15], in assay [16] and in [17] was inactive. Moreover, the AC50 in [5] is 73.9 µM (active).

In the case of `CCCCC(O)(Cn1cncn1)c1ccc(Cl)cc1Cl` (stereo not given), the AC50 in assay [1] is 35.4 µM (active); in assay [2], 57.7 µM (active); in [3], 73 µM (active); in assay [4], 75.9 µM (active); in assay [5], 12.9 µM (active); in assay [6] it was 66.5 µM (active). The AC50 in [8] was 89.9 µM (active); in assay [10], 50 µM (active); in assay [11], 68.6 µM (active); in assay [12], 79.9 µM (active); in assay [14] it was 12.3 µM (active); in [15], 69.4 µM (active). Also, in [16], the AC50 was 73.3 µM (active). Besides, the molecule was classed as inactive in assay [9], in [19], in [13] and in assay [17].

Take `Nc1c(Cl)c(Cl)nc(C(=O)O)c1Cl`: the molecule was classed as inactive in [1], in [2], in assay [4], in assay [6], in [7] and in [8]. For the same molecule, the call in assay [9], in [10], in [11], in assay [12], in assay [13] and in assay [14] was inactive. The result in [15], in [16] and in assay [17] was inactive. Further, the AC50 in assay [5] was 50 µM (active).
